According to PubChem BioAssay AID1159580 (chemical genetic matrix, 2015):
Where “and” joins values, the source holds several entries; their conditions need not be identical. Identical values can stand only once. About 2,000 (36%) of roughly 5,500 compounds were called active. Another 18% or so got no clear call; they are omitted. Rule as the data show it: active = normalized growth mostly below about 0.91 (no sharp cut-off); inconclusive = no clear call, values can overlap the other calls; inactive = mostly above about 0.92. Some of the results follow.

Experiment: chemical genetic growth profiling, strain panel (AID 1159580);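 also: tested at 20 µM; growth read once vehicle control cultures reached saturation at 30 °C; 1 = growth at the plate median or of vehicle wells; lower values mean less growth of the strain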
Conditions: S. cerevisiae deletion strains, growth OD

Measured: normalized growth

COc1cc([C@@H]2c3cc4c(cc3[C@H](O)[C@H]3COC(=O)[C@H]23)OCO4)cc(OC)c1OC
inactive: locus YAL013W, strain DEP1, stronger effect = lower value 1.01 | locus YAL021C, strain ccr4, stronger effect = lower value 1 | locus YAL026C, strain drs2, stronger effect = lower value 1.03 | locus YAL030W, strain snc1, stronger effect = lower value 1.01 | locus YBL061C, strain skt5, stronger effect = lower value 1.01 | locus YBR009C, strain hhf1, stronger effect = lower value 1.04 | locus YBR021W, strain FUR4, stronger effect = lower value 1.01 | locus YBR023C, strain chs3, stronger effect = lower value 1.01 | locus YBR171W, strain sec66, stronger effect = lower value 1.01 | locus YBR229C, strain ROT2, stronger effect = lower value 1.01 | locus YBR231C, strain swc5, stronger effect = lower value 1.01 | locus YBR279W, strain paf1, stronger effect = lower value 1.02 | locus YCL011C, strain gbp2, stronger effect = lower value 1.01 | locus YCL016C, strain dcc1, stronger effect = lower value 0.996 | locus YCL029C, strain bik1, stronger effect = lower value 1.03 | locus YCL061C, strain MRC1, stronger effect = lower value 1.02 | locus YCL069W, strain vba3, stronger effect = lower value 1.01 | locus YCR088W, strain abp1, stronger effect = lower value 1.01 | locus YDL005C, strain med2, stronger effect = lower value 1.01 | locus YDL035C, strain GPR1, stronger effect = lower value 1.01 | locus YDL040C, strain nat1, stronger effect = lower value 1 | locus YDL074C, strain BRE1, stronger effect = lower value 1.05 | locus YDL101C, strain DUN1, stronger effect = lower value 1.02 | locus YDL134C, strain PPH21, stronger effect = lower value 1.02 | locus YDL185W, strain tfp1, stronger effect = lower value 1.01 | locus YDL192W, strain arf1, stronger effect = lower value 1.01 | locus YDR001C, strain nth1, stronger effect = lower value 1 | locus YDR069C, strain doa4, stronger effect = lower value 1 | locus YDR101C, strain arx1, stronger effect = lower value 1.01 | locus YDR137W, strain rgp1, stronger effect = lower value 1.03 | locus YDR150W, strain NUM1, stronger effect = lower value 1.01 | locus YDR159W, strain sac3, stronger effect = lower value 0.987 | locus YDR162C, strain NBP2, stronger effect = lower value 1.01 | locus YDR195W, strain ref2 0.971 | locus YDR297W, strain sur2, stronger effect = lower value 1.01 | locus YDR318W, strain mcm21, stronger effect = lower value 1.03 | locus YDR334W, strain swr1, stronger effect = lower value 1.02 | locus YDR335W, strain msn5, stronger effect = lower value 1.01 | locus YDR388W, stronger effect = lower value 1.01 | locus YDR392W, strain spt3, stronger effect = lower value 0.926 | locus YDR502C, strain sam2, stronger effect = lower value 1 | locus YEL003W, strain gim4, stronger effect = lower value 1.01 | locus YEL037C, strain rad23, stronger effect = lower value 1.02 | locus YEL061C, strain CIN8 (second series), stronger effect = lower value 1.01 | locus YEL061C, strain CIN8, stronger effect = lower value 1 | locus YER015W, strain faa2, stronger effect = lower value 1.02 | locus YER016W, strain bim1, stronger effect = lower value 1 | locus YER110C, stronger effect = lower value 1.01 | locus YER111C, strain swi4, stronger effect = lower value 1.01 | locus YER155C, strain BEM2 (second series), stronger effect = lower value 0.998 | locus YER155C, strain BEM2, stronger effect = lower value 1.01 | locus YER167W, strain BCK2, stronger effect = lower value 1.01 | locus YFR010W, strain ubp6, stronger effect = lower value 1.02 | locus YGL078C, strain dbp3, stronger effect = lower value 1 | locus YGL086W, strain mad1, stronger effect = lower value 1 | locus YGL167C, strain pmr1, stronger effect = lower value 1.01 | locus YGL173C, strain kem1, stronger effect = lower value 1.04 | locus YGL227W, strain vid30, stronger effect = lower value 1.01 | locus YGL240W, strain doc1, stronger effect = lower value 1 | locus YGL248W, strain PDE1, stronger effect = lower value 1.01 | locus YGL253W, strain hxk2, stronger effect = lower value 0.982 | locus YGR078C, strain PAC10, stronger effect = lower value 1.03 | locus YGR135W, strain pre9, stronger effect = lower value 1.01 | locus YGR229C, strain SMI1, stronger effect = lower value 1.03 | locus YGR252W, strain gcn5, stronger effect = lower value 0.988 | locus YHR013C, strain ard1, stronger effect = lower value 1 | locus YHR027C, strain rpn1, stronger effect = lower value 1.01 | locus YHR030C, strain SLT2, stronger effect = lower value 1.01 and 0.951 | locus YHR079C, strain IRE1 (second series), stronger effect = lower value 1.02 | locus YHR079C, strain IRE1, stronger effect = lower value 0.952 | locus YHR094C, strain hxt1, stronger effect = lower value 1.01 | locus YHR129C, strain ARP1, stronger effect = lower value 1.01 | locus YHR142W, strain chs7, stronger effect = lower value 0.992 | locus YHR200W, strain rpn10, stronger effect = lower value 1.01 | locus YIL066C, strain RNR3, stronger effect = lower value 1.02 | locus YIL073C, strain SPO22, stronger effect = lower value 1.02 | locus YIL125W, strain kgd1, stronger effect = lower value 1.01 | locus YIR030C, strain dcg1, stronger effect = lower value 1.01 | locus YJL092W, strain hpr5, stronger effect = lower value 1.02 | locus YJL095W, strain BCK1 (second series), stronger effect = lower value 1.01 | locus YJL095W, strain BCK1, stronger effect = lower value 1.04 and 0.961 | locus YJL115W, strain asf1, stronger effect = lower value 1.01 | locus YJL129C, strain trk1, stronger effect = lower value 1.02 | locus YJL134W, strain LCB3, stronger effect = lower value 1.01 | locus YJL154C, strain vps35, stronger effect = lower value 0.999 | locus YJL164C, strain tpk1, stronger effect = lower value 1.02 | locus YJL166W, strain qcr8, stronger effect = lower value 1 | locus YJL168C, strain set2, stronger effect = lower value 1.01 | locus YJL187C, strain SWE1 (second series), stronger effect = lower value 1.04 | locus YJL187C, strain SWE1, stronger effect = lower value 1.02 | locus YJR043C, strain POL32, stronger effect = lower value 1.04 | locus YJR066W, strain TOR1, stronger effect = lower value 0.927
